Unmarked numbers belong to inactive results. Activity calls are given as the source filed them.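 How the source made its calls, unless noted: active means mean inhibition over 43.08%, the solvent-only control mean plus 3 SD; inactive means the rest.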
What was measured:
[1] = target: Nuclear receptor coactivator 3 (Homo sapiens) (UniProt Q9Y6Q9); assay: SRC3 coactivator transcriptional activity inhibitors, confirmation, cell-based, luminescence, quadruplicate (AID 588792); details: HEK293 GAL4-SRC3 luciferase reporter, at 3.6 µM, hits give high values;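 further: 0% = DMSO treated cells and 100% = gossypol at 36 µM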
Sequence of Nuclear receptor coactivator 3 (Homo sapiens) (Q9Y6Q9 whole entry, looked up, the tested form may be a part): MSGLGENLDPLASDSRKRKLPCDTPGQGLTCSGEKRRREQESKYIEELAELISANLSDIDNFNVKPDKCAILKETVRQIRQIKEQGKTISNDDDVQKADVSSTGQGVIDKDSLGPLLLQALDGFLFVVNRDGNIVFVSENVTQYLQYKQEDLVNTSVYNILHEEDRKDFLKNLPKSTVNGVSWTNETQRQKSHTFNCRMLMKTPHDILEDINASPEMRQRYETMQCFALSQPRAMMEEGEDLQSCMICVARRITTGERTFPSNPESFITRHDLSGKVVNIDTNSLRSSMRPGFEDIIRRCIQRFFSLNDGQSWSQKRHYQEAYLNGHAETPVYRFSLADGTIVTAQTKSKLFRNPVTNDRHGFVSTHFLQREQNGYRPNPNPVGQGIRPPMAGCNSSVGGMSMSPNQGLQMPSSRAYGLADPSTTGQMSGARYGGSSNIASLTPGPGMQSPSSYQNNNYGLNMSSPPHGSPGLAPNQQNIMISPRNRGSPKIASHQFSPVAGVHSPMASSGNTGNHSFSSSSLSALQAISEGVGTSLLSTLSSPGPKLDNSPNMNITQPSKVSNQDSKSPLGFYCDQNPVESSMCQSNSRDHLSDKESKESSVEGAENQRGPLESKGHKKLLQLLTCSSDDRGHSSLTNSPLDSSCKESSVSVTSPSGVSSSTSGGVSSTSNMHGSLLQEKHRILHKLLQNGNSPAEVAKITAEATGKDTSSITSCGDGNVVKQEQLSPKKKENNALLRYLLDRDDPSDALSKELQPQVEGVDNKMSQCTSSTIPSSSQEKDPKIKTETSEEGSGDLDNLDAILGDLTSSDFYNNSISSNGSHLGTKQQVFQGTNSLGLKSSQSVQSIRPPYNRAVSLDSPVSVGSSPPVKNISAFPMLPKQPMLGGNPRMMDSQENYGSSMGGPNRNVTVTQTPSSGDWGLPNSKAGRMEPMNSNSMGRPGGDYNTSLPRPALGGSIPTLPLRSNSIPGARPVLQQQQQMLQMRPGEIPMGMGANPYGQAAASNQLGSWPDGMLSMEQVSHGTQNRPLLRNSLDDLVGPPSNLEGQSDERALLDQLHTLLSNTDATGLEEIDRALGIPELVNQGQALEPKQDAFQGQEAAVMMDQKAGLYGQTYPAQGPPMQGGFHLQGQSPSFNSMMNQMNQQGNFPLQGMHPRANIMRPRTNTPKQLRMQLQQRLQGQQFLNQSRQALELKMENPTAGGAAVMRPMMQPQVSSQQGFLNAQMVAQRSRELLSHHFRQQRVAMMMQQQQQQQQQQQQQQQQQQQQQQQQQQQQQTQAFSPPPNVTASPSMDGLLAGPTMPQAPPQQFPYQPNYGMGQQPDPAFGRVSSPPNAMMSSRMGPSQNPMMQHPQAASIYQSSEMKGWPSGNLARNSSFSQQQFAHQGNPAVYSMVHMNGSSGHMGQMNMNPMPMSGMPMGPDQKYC

[2] = test system: transactivating tegument protein VP16 (Human herpesvirus 1), Gal4-VP16 luciferase reporter; assay: VP16 transactivation inhibitors, counter-screen for SRC3 inhibitor project, cell-based, luminescence, high throughput (AID 588794; in the data active means inhibition above about 30%); details: mammalian cells, VP16-driven luciferase reporter luminescence; at 3.6 µM; hits give high values
[3] = target: Nuclear receptor coactivator 1 (Homo sapiens) (UniProt Q15788); assay: SRC1 coactivator transcriptional activity inhibitors, confirmation, cell-based, luminescence, quadruplicate (AID 588820;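 active means mean inhibition above 46.68%, the untreated control wells mean plus 3 SD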;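 further: 0% = DMSO wells and 100% = gossypol 36 µM treated wells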); details: HEK293 GAL4-SRC1 luciferase reporter, at 3.6 µM, hits give high values
Sequence of Nuclear receptor coactivator 1 (Homo sapiens) (Q15788 whole entry, looked up, the tested form may be a part): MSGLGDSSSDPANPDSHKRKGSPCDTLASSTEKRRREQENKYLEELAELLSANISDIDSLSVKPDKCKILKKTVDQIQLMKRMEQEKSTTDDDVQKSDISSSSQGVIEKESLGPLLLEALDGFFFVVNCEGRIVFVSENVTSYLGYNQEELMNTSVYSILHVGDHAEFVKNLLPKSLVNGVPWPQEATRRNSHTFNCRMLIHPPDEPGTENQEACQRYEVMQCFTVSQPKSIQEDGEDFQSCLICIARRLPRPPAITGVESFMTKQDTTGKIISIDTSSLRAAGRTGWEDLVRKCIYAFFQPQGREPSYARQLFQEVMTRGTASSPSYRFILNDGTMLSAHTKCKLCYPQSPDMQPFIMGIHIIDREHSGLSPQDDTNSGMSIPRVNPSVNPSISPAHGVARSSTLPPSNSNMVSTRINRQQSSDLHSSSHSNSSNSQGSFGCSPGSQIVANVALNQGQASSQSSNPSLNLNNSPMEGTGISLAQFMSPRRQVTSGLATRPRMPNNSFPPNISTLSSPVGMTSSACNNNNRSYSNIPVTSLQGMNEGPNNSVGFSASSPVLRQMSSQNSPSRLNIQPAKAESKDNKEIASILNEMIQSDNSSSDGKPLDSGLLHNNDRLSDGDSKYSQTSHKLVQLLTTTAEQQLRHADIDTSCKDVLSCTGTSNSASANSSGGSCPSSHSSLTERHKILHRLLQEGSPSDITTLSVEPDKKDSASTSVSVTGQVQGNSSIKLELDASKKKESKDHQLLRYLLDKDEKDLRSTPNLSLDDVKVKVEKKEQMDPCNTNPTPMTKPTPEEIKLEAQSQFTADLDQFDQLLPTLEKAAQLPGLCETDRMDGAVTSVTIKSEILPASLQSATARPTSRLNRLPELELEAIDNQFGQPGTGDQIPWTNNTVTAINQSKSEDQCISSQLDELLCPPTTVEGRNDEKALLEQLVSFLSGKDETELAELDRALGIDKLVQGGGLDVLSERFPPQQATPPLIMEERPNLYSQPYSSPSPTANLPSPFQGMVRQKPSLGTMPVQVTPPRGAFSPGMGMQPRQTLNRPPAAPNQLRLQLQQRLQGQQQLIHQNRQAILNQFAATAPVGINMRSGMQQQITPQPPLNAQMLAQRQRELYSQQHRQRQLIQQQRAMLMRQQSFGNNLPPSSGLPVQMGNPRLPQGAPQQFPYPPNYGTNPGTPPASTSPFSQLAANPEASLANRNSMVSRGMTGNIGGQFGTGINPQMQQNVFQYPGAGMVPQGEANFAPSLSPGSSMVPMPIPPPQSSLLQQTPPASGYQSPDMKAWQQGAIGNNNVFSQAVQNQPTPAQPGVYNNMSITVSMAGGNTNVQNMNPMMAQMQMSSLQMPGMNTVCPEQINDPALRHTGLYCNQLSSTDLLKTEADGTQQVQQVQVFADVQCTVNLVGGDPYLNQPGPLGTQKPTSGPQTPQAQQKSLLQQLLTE

[4] = VP16 transactivation inhibitors, counter-screen for SRC1 inhibitor project, cell-based, luminescence, high throughput (AID 588824; in the data active means inhibition above about 25%); details: cell-based VP16 transactivation luciferase luminescence; at 3.6 µM; hits give high values

| Structure (SMILES) | inhibition [1] | inhibition [2] | inhibition [3] | inhibition [4] |
| --- | --- | --- | --- | --- |
| CC(C)(C)NC(=O)CSc1nc2ccc(NC(=O)CSc3nnnn3Cc3ccccc3)cc2s1 | 0.03% | 28.7% | 3.45% | 26.4% (active) |
| CCN(CC)S(=O)(=O)c1ccc(/C=C/C(=O)Nc2ccc(F)c(F)c2F)cc1 | -25.9% | 30.7% (active) | 3.76% | 28.7% (active) |
| NC(=O)c1sc2nccc(Nc3ccccc3)c2c1N | 70.9% (active) | 47.7% (active) | 53.8% (active) | 39.8% (active) |
| Cc1oc2c(Cl)c(Cl)c(O)c(CN(C)C)c2c1C(=O)c1ccc(Cl)cc1 | 44.1% (active) | 26.1% | 44.2% | 33.1% (active) |
| COc1cccc(C(=O)Nc2nc(-c3ccc(S(=O)(=O)N4CCOCC4)cc3)cs2)c1 | 3.89% | 9.14% | -19.1% | -0.53% |
| CC(=O)NC(c1cc(Cl)c2cccnc2c1O)C(C)C (configuration not stated) | 31.1% | 23.5% | 38.5% | 20% |
| CCCCC(=O)OCC(=O)C1(O)Cc2c(O)c3c(c(O)c2C(OC2CC(NC(=O)C(F)(F)F)C(O)C(C)O2)C1)C(=O)c1c(OC)cccc1C3=O (configuration not stated) | 26% | 10.2% | 29.3% | 16.3% |
| O=C(Nc1nc(-c2ccc(S(=O)(=O)N3CCOCC3)cc2)cs1)c1ccccc1 | 0.95% | 19% | -17.1% | 12.6% |

Source: PubChem BioAssay
